# From PubChem BioAssay AID588590 (National Center for Advancing Translational Sciences (NCATS), 2011)
# Where “and” joins values, the source holds several entries; their conditions need not be identical. Identical values can stand only once. In all, about 390,000 compounds went through this assay and about 4,000 (1%) were called active. About 7% were inconclusive and are not listed. The sample holds actives, similar compounds and a random draw of the others, so the mix is not that of the screen. Calls follow the shape of the dose curve; as a rule, active = well fitted inhibition curve with a large enough effect; inconclusive = small, poorly fitted or top-dose-only effect, or another doubt; inactive = no such curve, though single readings can be large or run the other way.
# Target: DNA polymerase iota (Homo sapiens) (UniProt Q9UNA4)
# Sequence (Q9UNA4 whole entry, looked up): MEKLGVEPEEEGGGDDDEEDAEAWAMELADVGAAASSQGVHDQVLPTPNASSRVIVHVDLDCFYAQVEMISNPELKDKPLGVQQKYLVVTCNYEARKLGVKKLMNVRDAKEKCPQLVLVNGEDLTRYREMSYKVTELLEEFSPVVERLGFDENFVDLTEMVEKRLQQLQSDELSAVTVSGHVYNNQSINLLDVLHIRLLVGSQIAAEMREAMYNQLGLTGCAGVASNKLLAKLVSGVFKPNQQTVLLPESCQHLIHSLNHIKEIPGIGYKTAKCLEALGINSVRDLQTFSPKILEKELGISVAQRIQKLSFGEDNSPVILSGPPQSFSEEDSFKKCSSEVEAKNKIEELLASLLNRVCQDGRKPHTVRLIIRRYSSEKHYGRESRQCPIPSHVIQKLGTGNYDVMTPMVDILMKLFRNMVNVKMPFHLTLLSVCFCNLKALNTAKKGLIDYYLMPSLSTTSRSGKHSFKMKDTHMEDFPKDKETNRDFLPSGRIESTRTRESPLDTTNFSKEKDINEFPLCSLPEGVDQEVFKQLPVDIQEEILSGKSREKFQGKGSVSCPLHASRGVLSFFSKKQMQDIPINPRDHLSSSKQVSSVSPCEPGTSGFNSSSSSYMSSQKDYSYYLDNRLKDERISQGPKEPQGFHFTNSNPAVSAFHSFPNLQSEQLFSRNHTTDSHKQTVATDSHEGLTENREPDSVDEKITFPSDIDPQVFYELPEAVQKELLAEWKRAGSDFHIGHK
# Test: qHTS for Inhibitors of Polymerase Iota
# Settings: Pol iota fluorescent replication assay, 10 min; series mostly up to 115 µM; activity, negative = inhibition: at the top concentration
# Summary of the method: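 Fluorescent replication assay read twice, at 0 min and 10 min after adding 50 nM (final) substrate. Enzyme (10 nM) and compounds were first incubated 15 min at room temperature; enzyme-free buffer wells were negative controls.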
# Potency is read from the fitted curve at half-maximal effect.
Compound,"activity, negative = inhibition",Potency
O=C(Nc1ccc([N+](=O)[O-])cc1)c1cnn2c1NC(=C1CC1)C=C2C(F)F,8.29% (inactive),
CC(C)(C)OC(=O)N1CCC(c2c(C(=O)NCc3ccccn3)cnn2-c2ccc(F)cc2)CC1,23.8% (inactive),
COC(=O)c1ccc(Cn2c(SCC(=O)N(C)c3ccccc3)nc3ccccc32)cc1,-4.29% (inactive),
Cc1cc(F)ccc1NS(=O)(=O)c1ccc(-n2cccn2)cc1,1.94% (inactive),
COc1cc(NS(=O)(=O)c2ccc3c(c2)OCC(C(=O)N2CCCC2)O3)cc(OC)c1 (stereo unspecified),8.22% (inactive),
CC/C=C/C(=O)N1CC2(CC(c3cccc(NC(=O)CC)c3)=NO2)C[C@H]1C(N)=O (stereo partly specified),13.9% (inactive),
CCOC(=O)N1CCC(N2Cc3cccc(C(=O)Nc4c(C)cccc4CC)c3C2=O)CC1,19.9% (inactive),
C[N+](C)(CCCCCC[N+](C)(C)CCCN1C(=O)c2cccc3cccc(c23)C1=O)CCCN1C(=O)c2cccc3cccc(c23)C1=O,,2.24 µM (active) and 20 µM (active)
Cc1csc[n+]1CCC1CCCCC1,42.3% (inactive),
Cc1cc(C)cc(OCC(=O)Nc2c(C(=O)c3ccccc3)oc3ccccc23)c1,13.4% (inactive),
O=C(O)c1ccc(/C=C2\SC(=S)N(NC(=O)c3ccc(Br)cc3)C2=O)cc1,,22.4 µM (active)
Cc1ccc(S(=O)(=O)c2nc(-c3ccco3)oc2SCC(=O)Nc2ccc(F)cc2)cc1,-29.2% (inactive),
Cc1ccc(CNC(=O)CSC2=Nc3ccccc3C3=NC(C)C(=O)N23)cc1 (stereo unspecified),-0.464% (inactive),
COc1cccc(C(=O)NC2=NC(c3ccc(N(C)C)cc3)CC(=O)N2)c1 (stereo unspecified),11.2% (inactive),
Cc1ccc(NC(=O)Cn2nnc3sc4c(c3c2=O)CCC(C)C4)cc1 (stereo unspecified),20% (inactive),
Cc1ccccc1N/N=C/c1ccc(N2CCOCC2)cc1,-12.5% (inactive),
O=C(CSc1nc(=O)n2ccccc2n1)Nc1ccc2c(c1)OCCO2,15% (inactive),
CCc1cccc(NC(=O)CN(C)S(=O)(=O)c2ccc3[nH]c4c(c3c2)CCCC4)c1,1.4% (inactive),
CC(C)c1ccc(NC(=O)Cn2nnc(C(=O)NCCc3ccccc3)c2N)cc1,,79.4 µM (active)
CCc1ccc(NC(=O)Cn2nnc(C(=O)NCc3ccc4c(c3)OCO4)c2N)cc1,-19.8% (inactive),
CC(C)(C)c1ccc(C(=O)C[N+]2(C)CCCc3ccccc32)cc1 (stereo unspecified),,79.4 µM (active)
Cc1ccccc1C(=O)NCc1nc(-c2ccc(Cl)cc2)no1,2.79% (inactive),
CCc1nnc(NC(=O)C2CCCN2S(=O)(=O)c2ccccc2)s1 (stereo unspecified),-7.41% (inactive),

Compound,"activity, negative = inhibition",Potency
O=C(CN1C(=O)CCn2nc(-c3ccccc3)cc21)NCc1ccccc1,15.2% (inactive),
CC(Nc1ccc(-c2nc(-c3ccco3)no2)cc1[N+](=O)[O-])c1ccccc1 (stereo unspecified),,70.8 µM (active)
O=C(CN1CCN(S(=O)(=O)c2cc(Cl)ccc2Cl)CC1)c1ccc(O)c(O)c1,,10 µM (active)
O=C(O)C1CCN(c2ccc([N+](=O)[O-])cc2[N+](=O)[O-])CC1,,20 µM (active)
COc1ccc(CCNC(=O)c2nn(C)c3c2CSc2ccccc2-3)cc1OC,-19.9% (inactive),
Cc1ccccc1NC(=O)Cn1c(=O)n(Cc2ccco2)c(=O)c2ccc(C(=O)NC3CCCC3)cc21,11.1% (inactive),
CCc1ccc(N2CC(C(=O)Nc3ccc(S(=O)(=O)Nc4nccs4)cc3)CC2=O)cc1 (stereo unspecified),7.88% (inactive),
CC1CCCN(c2nc3c(S(=O)(=O)c4ccc(C(C)C)cc4)nnn3c3ccsc23)C1 (stereo unspecified),28.7% (inactive),
CN(C)C1=C2C=CC=CC2/C(=C2/C=Cc3ccccc32)C=C1 (stereo unspecified),48.7% (inactive),
COc1ccc(-n2nc(C(=O)NCCc3ccc(Cl)cc3)c3c4ccccc4n(C)c3c2=O)cc1Cl,21% (inactive),
Cc1ccsc1-c1cc(C(=O)O)c2c(ccc3ccccc32)n1,83.5% (inactive),
Cc1ccc(-c2nnc(Nc3ccc(C(=O)N(C)C)cc3)c3ccccc23)cc1S(N)(=O)=O,-7.39% (inactive),
Cc1cccn2c(=O)c3cc(C(=O)NC(C)c4ccccc4)c(=N)n(CCCO)c3nc12 (stereo unspecified),5.28% (inactive),
Cc1cccc(NC(=O)CSc2nc3c(oc4ccccc43)c(=O)n2-c2ccc(F)cc2)c1,33.5% (inactive),
O=C(Cn1cc(SCc2ccccc2)c2ccccc21)N1CCCCC1,17.4% (inactive),
O=C1CCCC(O)=C1N=Nc1ccc2ncsc2c1,,39.8 µM (active)
CC1=C(C(=O)OCc2ccc(C)cc2)C(c2ccccc2Cl)CC(=O)N1 (stereo unspecified),0.135% (inactive),
CC(CNC(=O)c1ccc(N)cc1)NC(=O)c1ccc(N)cc1 (stereo unspecified),34.8% (inactive),
COC(=O)c1ccc(NC(=O)CCc2c(C)nn(-c3ccc(N4CCCC4)nn3)c2C)cc1,3.11% (inactive),
COC(=O)c1cc(NC(=O)c2sc3ccccc3c2Cl)cc(C(=O)OC)c1,8.39% (inactive),
CCc1ccccc1NC(=O)Cn1c(=O)n(-c2cccc(C)c2)c(=O)c2c1c1cc(OC)ccc1n2C,13.1% (inactive),
COc1cccc2c1C(=O)c1c(O)c3c(c(O)c1C2=O)CC(O)(C(C)=NNC(=O)c1ccc(Cl)c(Cl)c1)CC3OC1CC(N)C(O)C(C)O1 (stereo unspecified),,50.1 µM (active)
CN(C)NC(=O)C(NC(=O)c1ccc(N)cc1)C12CC3CC(CC(C3)C1)C2 (stereo unspecified),,35.5 µM (active)
